Tests used:
Settings in all cases: concentration: 1 μM, replicates: in singlicate; n = 1
[1] = test system: MKK7
[2] = test system: MKNK1
[3] = test system: MKNK2
[4] = test system: T1, MLCK
T1 construct: gene MYLK3

[5] = test system: T2, MLK1
T2 construct: gene MAP3K9

[6] = test system: MLK2
[7] = test system: MLK3
[8] = test system: MRCKA
[9] = test system: T3, MRCKB
T3 construct: gene CDC42BPB

[10] = test system: MST1R
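Also: KINOMEscan kinase panel screen.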

SMILES | %Inh [1] [%] | %Inh [2] [%] | %Inh [3] [%] | %Inh [4] [%] | %Inh [5] [%] | %Inh [6] [%] | %Inh [7] [%] | %Inh [8] [%] | %Inh [9] [%] | %Inh [10] [%]
c1ccc(-c2cc(-c3c[nH]nc3-c3ccccn3)ccn2)cc1 [GW576604] | 0 | 5 | 0 | 9 | 6 | 0 | 0 | 4 | 0 | 34
N#Cc1ccc(-c2cc(-c3c[nH]nc3-c3ccccn3)ccn2)cc1 [GW693028] | 0 | 7 | 14 | 0 | 0 | 6 | 0 | 0 | 0 | 26
O=C1Cc2cc(Nc3nc(NCc4cccc(S(=O)(=O)C(F)(F)F)c4)ncc3C(F)(F)F)ccc2N1 | 0 | 0 | 0 | 10 | 0 | 32 | 3 | 5 | 10 | 0
Fc1ccc(-c2ncn(CCCN3CCOCC3)c2-c2ccccn2)cc1 [SB-211742] | 0 | 0 | 0 | 0 | 0 | 27 | 0 | 0 | 0 | 0
Fc1ccc(-c2ncn(CCCN3CCOCC3)c2-c2cccnc2)cc1 [SB-211743] | 8 | 0 | 0 | 0 | 0 | 39 | 17 | 0 | 19 | 0
CN1c2ccc(NCc3ccc(F)cc3)cc2-c2c(cnn2C)S1(=O)=O | 0 | 0 | 0 | 0 | 15 | 22 | 0 | 0 | 0 | 0
COc1ccc(Nc2ncc(C#N)c(Nc3ccccc3C(N)=O)n2)cc1N1CCN(C)CC1.Cl [GSK1558669] | 0 | 30 | 98.2 | 99.7 | 98.7 | 100 | 100 | 44 | 87 | 86
c1ccc(-c2n[nH]cc2-c2ccnc3ccccc23)nc1 [GW271431] | 0 | 6 | 7 | 10 | 0 | 0 | 22 | 28 | 13 | 32
O=c1cc(N2CCOCC2)nc2n(Cc3cccc4ccccc34)ccn12 [GSK2333389] | 0 | 0 | 3 | 0 | 0 | 2 | 0 | 0 | 0 | 12
CSc1ccc(-c2cc3ncnc(SCC(=O)O)c3s2)cc1 | 0 | 0 | 0 | 3 | 0 | 24 | 0 | 8 | 34 | 36
CCCCCc1nc2c(N)ncnc2n1CCCCC [SKF-97255] | 0 | 6 | 0 | 0 | 0 | 50 | 0 | 0 | 0 | 0

— paper PMC5540273 (PLoS ONE, 2017)
